# MCF10A rerep: induces DNA re-replication in MCF 10a normal breast cells. MCF 10A DNA re-replication, Hoechst nuclear intensity, 48 h. Potency, µM (series often up to 46.1 µM), for the others: top-dose activity, positive = re-replication, hits mostly activators. 2.9% of 350,000 active; also: % of control where 0% means no effect; nearly all actives have a fitted effect of over 50% in size
# KB-3-1 cytotox: kills parental KB-3-1 adenocarcinoma cells | 1.4% of 400,000 active | KB-3-1 viability, CellTiter-Glo ATP luminescence, 72 h | Potency, µM (series often up to 46.1 µM), most hits filed as cytotoxic; also: % is scaled to controls: 0 for no effect and ±100 for the full control effect; nearly all actives have a fitted effect of over 60% in size
#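 Using CellTiter-Glo luminescence, growth of non-resistant KB-3-1 adenocarcinoma cells is assessed 72 h after pin-tool compound addition at 37 °C. Normalized responses across the concentration series yield fitted curves.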
# SW480 rerep: inducers of DNA re-replication in SW480 colon cancer cells | Potency, µM (highest dose often 46.1 µM), inactives show at the top dose re-replication activation, most hits filed as activators | SW480 DNA re-replication, Hoechst DNA content imaging, 48 h | AID 624297 | 1.8% of 340,000 active; also: % of control where 0% means no effect; nearly all actives have a fitted effect of over 55% in size
#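 Cells (250 per well) received 23 nL compound or DMSO by pin tool and were kept 48 hr at 37 C, 5% CO2. Nuclei were then stained with Hoechst for 40 min and scanned for DNA content.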
# HT1080 IDH1KD tx: kills HT-1080 cells with IDH1 knockdown. HT-1080 IDH1 knockdown viability, ATP luminescence, 48 h. Potency, µM (titrated, usually from 46.1 µM), for the others: at the top dose activity, negative = toxicity, actives largely listed as cytotoxic. 2% of 360,000 active;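 also: 0% = DMSO wells and -100% = cell-free medium wells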
#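 Assay cells: HT-1080 with IDH1 knockdown, 750 per well, RPMI/5% FBS. Exposure: 48 h at 37 °C following 2 h pre-incubation. Read: CellTiter-Glo luminescence; fitted concentration-response, curve class assigned.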
# KB-V1 cytotox: kills drug-selected multidrug resistant KB-V1 cells | KB-V1 MDR cells viability, CellTiter-Glo, 72 h | Potency, µM (doses to about 46.1 µM), actives largely listed as cytotoxic | 3.4% of 400,000 active; also: % is scaled to controls: 0 for no effect and ±100 for the full control effect; nearly all actives have a fitted effect of over 60% in size
#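 Potencies derive from concentration-effect curves fitted to normalized luminescence (CellTiter-Glo) of KB-V1 cells treated for 72 h at 37 degrees C in phenol-red-free DMEM containing 10% FBS.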
# HT1080-NT tox: kills 2HG-producing HT-1080-NT fibrosarcoma cells; HT-1080-NT fibrosarcoma viability, CellTiter-Glo ATP luminescence, 48 h; Potency, µM (doses to about 46.1 µM), inactives show at the top dose activity, negative = less viability, actives largely listed as cytotoxic; 1.6% of 360,000 active; AID 686970;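 also: NT is the 2HG producing partner of a matched IDH1 knockdown line; 0% = DMSO-treated cells and -100% = media-only wells without cells; nearly all actives have a fitted effect of over 55% in size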
#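 Viability by CellTiter-Glo luminescence after 48 h compound exposure at 37C of HT-1080-NT cells (750/well, RPMI, 5% FBS). % activity scaled between DMSO wells and medium-only wells, then curve-fitted and categorized by curve class.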
# * marks the source's active call; other numbers are inactive results; i = inactive; ? = inconclusive; nt = no result shown; [ ] = dose if it differs, or a comment. Compounds with a hit are over-represented: about 8% of the library has one in this group of screens. Calls follow the shape of the dose curve; as a rule, active = well fitted curve in the direction sought with a large enough effect; inconclusive = small, poorly fitted or top-dose-only effect, or another doubt; inactive = no such curve, though single readings can be large; an effect the other way counts as inactive or inconclusive. Potency is read from the fitted curve at half-maximal effect.
SMILES,MCF10A rerep,KB-3-1 cytotox,SW480 rerep,HT1080 IDH1KD tx,KB-V1 cytotox,HT1080-NT tox
COc1ccc(C)cc1S(=O)(=O)N1CCC(C)CC1,4%,i,8%,-3%,18µM*,-6%
Cc1ccc(CCNC(=O)CCCc2nnc3n(C)c(=O)c4sccc4n23)cc1,nt,i,nt,nt,i,nt
CCCn1c(SCc2nc(-c3ccccc3OCC)no2)nnc1-c1ccc(Cl)cc1,nt,i,nt,nt,i,nt
COc1ccc(N(CC(=O)Nc2cc(Cl)ccc2C)S(=O)(=O)c2c(C)noc2C)cc1,4.1µM*,5.8µM*,-3%,?,?,5.8µM*
COc1ccc(-c2csc(N3CCN(C(=O)c4ccccc4)CC3)n2)cc1,?,i,-6%,0%,16µM*,5%
Cc1ccc(NC(=O)Cn2ncc(Cl)c(Cl)c2=O)cc1S(=O)(=O)N1CCCCC1,4.1µM*,?,8.2µM*,?,?,?
CSc1ccccc1C(=O)OCC(=O)Nc1ccc(N2CCOCC2)cc1,2%,i,0%,13%,21µM*,17%
CNC[C@H](Cc1ccccc1)NC[C@@H](Cc1cccc2ccccc12)NCCc1ccc(C)cc1,?,7.3µM*,?,?,?,?
CCCNC(=O)N1CCCN(S(=O)(=O)c2ccc3c(ccn3CC)c2)CC1,nt,i,nt,nt,?,nt
CCCCc1cc2c(c(NC(=O)CC)n1)c(=O)oc1ccccc12,5%,i,-5%,1%,16µM*,-10%
Cc1ccc(CNC(=O)c2nn(C)c3c2CSc2ccc(C)cc2-3)cc1,nt,i,nt,nt,i,nt
CCc1ccc2nc(N(CCCN(C)C)C(=O)c3ccc(C(=O)c4ccccc4)cc3)sc2c1,?,23µM*,17%,?,i,?
COc1ccccc1CNC(=O)Cn1ncc2c(C)n(Cc3ccccc3Cl)c(C)c2c1=O,nt,i,nt,nt,i,nt
Cc1cc(C)c2nc(N3C(=O)C(O)=C(C(=O)c4ccco4)C3c3ccc(O)cc3)sc2c1 (centres undefined),?,i,-9%,-1%,i,-13%
COc1cccc(NC(=O)CSc2nc3ccccc3c(=O)n2CCCC(=O)N2CCCC2)c1,?,i,7%,-11%,2.6µM*,-12%
COc1ccc(N2C(=O)CSC23C(=O)N(Cc2ccc(C)cc2)c2ccccc23)cc1Cl (centres undefined),nt,?,nt,nt,18µM*,nt
COC(=O)c1cc2oc(C)cc2n1Cc1c(C)cc(C)cc1C,nt,i,nt,nt,i,nt
COc1ccccc1-c1nc(-c2ccccc2)nc(N2CCN(C)CC2)c1C#N,?,?,?,21µM*,i,16µM*
CCc1nc2ccccc2c(C(=O)OCc2nc3ccccc3c(=O)[nH]2)c1C,21µM*,?,12µM*,18µM*,?,10µM*
CN(C)c1c(Cl)cc(/C=C/c2ccnc3ccccc23)cc1Br,nt,18µM*,nt,nt,16µM*,nt
CC(c1ccccc1)n1c(SCC(=O)N2CC(=O)Nc3ccccc32)nc2ccccc2c1=O (centres undefined),?,?,nt,-14%,?,-14%
CNC(=O)/C(C#N)=C/c1c(N2CCN(c3ccc(OC)cc3)CC2)nc2c(C)cccn2c1=O,21µM*,i,-1%,-3%,i,0%
Cc1nc2nc(SCC(=O)N(C)Cc3ccccc3)nn2c(C)c1Cc1ccccc1Cl,nt,i,nt,nt,i,nt
CCOC(=O)COc1cc(N)c(Cl)cc1Cl,6.5µM*,i,-2%,-4%,i,-6%
CSc1ccc(-c2nc3ccc(C)cn3c2Nc2ccccc2C)cc1,nt,i,nt,nt,i,nt
SMILES,MCF10A rerep,KB-3-1 cytotox,SW480 rerep,HT1080 IDH1KD tx,KB-V1 cytotox,HT1080-NT tox
C=CCn1c(=O)c2ccccc2n2c(SCC(=O)c3ccccc3)nnc12,10%,i,-6%,0%,i,-3%
Cn1c(NCc2ccccc2F)nc2ccccc21,nt,i,nt,nt,i,nt
O=C(/C=C/c1cccc([N+](=O)[O-])c1)n1cnc2ccccc21,3.7µM*,?,5.8µM*,2.6µM*,?,?
CCOC(=O)c1cccc(NC(=O)c2cc3cc4ccc(C)cc4nc3o2)c1,nt,i,nt,nt,i,nt
COc1cc(/C=C(\C#N)c2nnc(N3CCOCC3)n2-c2ccccc2)ccc1O,1%,i,6.5µM*,7%,i,12%
COc1ccccc1N1C(=O)N(C(C)=O)C2C1Nc1ccccc1N2C (centres undefined),-2%,i,-3%,-28%[9.24 µM],i,16µM*
Cc1cccc(NC(=O)C2CCN(c3nccc(C)n3)CC2)c1,-4%,i,-4%,5%,15µM*,6%
S=C(NCCCN1CCOCC1)N1CCN(c2nc(-c3ccccc3)cs2)CC1,?,i,0%,23µM*,i,18µM*
CCOC(=O)[C@]12CCCC=C1N(Cc1cccc3ccccc13)C(=O)[C@H](CC(=O)NCc1cccs1)C2,nt,?,nt,?,16µM*,?
Cc1ccc(-c2nc(-c3cc4c([nH]c3=O)CC(C)(C)CC4=O)sc2C)cc1,nt,i,nt,nt,i,nt
Cc1ccccc1OCc1nnc(SCc2cc(=O)c3cccc(F)c3[nH]2)n1C,nt,i,nt,nt,i,nt
O=c1c2ccccc2sn1-c1ccc(Cl)cc1Cl,nt,?,nt,?,15µM*,-21%
c1ccc(N/N=C(\Cc2ncc[nH]2)c2ccccc2)cc1,2%,i,5%,-16%,?,-18%
Cc1ccc(NC(=O)C(=O)NCC(c2ccc3c(c2)OCO3)N2CCN(C)CC2)c(C)c1 (centres undefined),nt,i,nt,nt,i,nt
O=c1c2oc3ccccc3c2n(Cc2ccccc2Cl)c(=O)n1Cc1ccco1,nt,i,nt,nt,i,nt
COc1ccc2nc(SCC(=O)NCc3ccccc3)[nH]c2c1,13%,i,?,-4%,i,-5%
Cc1ccc(NCC(=O)N/N=C\C(Br)=C\c2ccccc2)cc1,8%,i,7%,16µM*,i,?
C/C(N)=C(/C#N)C(=O)CSc1nc2ccccc2c(=O)n1Cc1ccc(C)cc1,?,?,?,16µM*,?,?

# Source: PubChem (National Center for Advancing Translational Sciences (NCATS))
